Source: PubChem BioAssay
ELG1 DNA repair: qHTS screen for small molecules that inhibit ELG1-dependent DNA repair in human embryonic kidney (HEK293T) cells expressing luciferase-tagged ELG1 | HEK293T ELG1-luciferase reporter, luminescence, 16 h; DNA damage induced by 5-fluorouridine | Potency, µM (doses to about 46.1 µM), hits mostly inhibitors | 2.3% of 330,000 active | AID 504467, 2011; further: nearly all actives have a fitted effect of over 55% in size
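Cells (2,000 per well) received 5-fluorouridine plus test compound or DMSO and were incubated 16 hr at 37 °C, 5% CO2. Luciferase activity was read by luminescence 30 min after ONE-Glo addition; signal suppression marked inhibition of damage-induced ELG1 function.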
Rab9 promoter act: qHTS Assay for Rab9 Promoter Activators; Huh7 Rab9 promoter-luciferase reporter, luminescence, 24 h; Potency, µM (highest dose often 9.22 µM), actives largely listed as activators; 2.8% of 320,000 active; AID 485297, 2010; further: nearly all actives have a fitted effect of over 60% in size
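Huh7 reporter line, Rab9 promoter upstream of luciferase. Compound exposure 24 h at 37 °C in reduced-serum medium with 10% FBS. Read-out: luminescence.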
SMN2 splice enh: qHTS Assay for Enhancers of SMN2 Splice Variant Expression. HEK293 SMN2-luciferase splicing reporter, luminescence, 30-36 h. Potency, µM (top dose mostly 46.1 µM), most hits filed as activators. 2.8% of 210,000 active; further: nearly all actives have a fitted effect of over 55% in size
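HEK293 cells carry an SMN2 minigene-luciferase reporter in which exon 7 inclusion puts luciferase in frame. Cells were seeded at 2000 cells/well, attached for 10-12 hours, then exposed to compounds for 30-36 hours at 37C before ONE-Glo luminescence.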
NPC1 prom act: qHTS Assay for NPC1 Promoter Activators | Huh7 NPC1 promoter luciferase reporter, 24 h | Potency, µM (highest dose often 9.22 µM), most hits filed as activators | 2.4% of 320,000 active | AID 485313, 2010; further: nearly all actives have a fitted effect of over 60% in size
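Cells: Huh7 expressing luciferase under the NPC1 promoter, 1500/well. Seeded 2 h, compound added, incubated 24 h at 37 °C. Luciferase reagent, 10 min ambient, then luminescence.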
ELG1 genotox: qHTS screen for small molecules that induce genotoxicity in human embryonic kidney (HEK293T) cells expressing luciferase-tagged ELG1 | HEK293T ELG1-luciferase reporter, luminescence, 16 h | Potency, µM (series often up to 46 µM), actives largely listed as activators | 1.3% of 330,000 active | AID 504466, 2011; further: nearly all actives have a fitted effect of over 60% in size
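Luminescence read-out: rising ELG1-luciferase signal, reflecting elevated ELG1 protein under genetic stress, flags genotoxic compounds. Cells were treated for 16 hr at 37 °C before ONE-Glo detection.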
FLuc counter: qHTS profiling assay for firefly luciferase inhibitor/activator using purifed enzyme and Km concentrations of substrates (counterscreen for miR-21 project); Luciferin 4-monooxygenase (Photinus pyralis), P08659; purified FLuc, Km substrates, luminescence inhibition; Potency, µM (series often up to 57.5 µM), actives largely listed as inhibitors; 6.9% of 360,000 active; AID 588342, 2011; further: nearly all actives have a fitted effect of over 55% in size
Target sequence (P08659 whole entry, looked up): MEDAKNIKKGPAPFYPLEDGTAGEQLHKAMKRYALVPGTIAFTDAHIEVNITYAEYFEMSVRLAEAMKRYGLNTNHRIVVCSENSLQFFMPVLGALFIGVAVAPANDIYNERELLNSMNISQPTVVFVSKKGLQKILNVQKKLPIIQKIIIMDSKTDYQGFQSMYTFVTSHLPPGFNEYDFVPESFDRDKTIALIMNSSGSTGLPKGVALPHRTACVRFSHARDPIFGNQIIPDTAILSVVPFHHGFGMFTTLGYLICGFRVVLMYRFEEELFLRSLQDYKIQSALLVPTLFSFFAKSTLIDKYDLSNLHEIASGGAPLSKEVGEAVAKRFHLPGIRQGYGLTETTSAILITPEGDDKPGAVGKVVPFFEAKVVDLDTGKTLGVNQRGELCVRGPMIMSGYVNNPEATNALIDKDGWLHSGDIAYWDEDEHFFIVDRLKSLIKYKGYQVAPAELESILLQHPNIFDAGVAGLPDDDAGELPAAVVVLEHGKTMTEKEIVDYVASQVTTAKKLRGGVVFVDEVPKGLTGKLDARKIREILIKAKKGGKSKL
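Purified P. pyralis luciferase, 10 nM final, with Km-level 10 uM D-luciferin and 10 uM ATP in 50 mM Tris acetate pH 7.5, 10 mM Mg acetate, 0.01% Tween-20, 0.05% BSA; 6-point qHTS titration about 60 µM downward; luminescence read.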
A number is an active result; . = inactive; ? = inconclusive; / = not tested or not shown; [ ] = remark or other dose. Sampled rows, rich in hits. Any-hit rate of the full collection: about 9.2%. The call rests on the fitted dose curve; in most records, active means well fitted curve in the direction sought with a large enough effect; inconclusive means small, poorly fitted or top-dose-only effect, or another doubt; inactive means no such curve, though single readings can be large; an effect the other way counts as inactive or inconclusive.

SMILES	ELG1 DNA repair	Rab9 promoter act	SMN2 splice enh	NPC1 prom act	ELG1 genotox	FLuc counter
O=C(NCc1ccco1)c1ccc(-c2ccc(Cl)cc2)o1	?	.	.	.	.	15µM
O=c1cc(-c2cccc(O)c2)oc2ccc(O)cc12	/	/	14µM	/	/	/
Cc1ccnc(Nc2nc(-c3ccc(Cl)cc3)cs2)c1	?	2.8µM	/	2.8µM	?	2.7µM
O=C(O)c1ccc(Cl)cc1NC(=O)C1CCCO1 (stereo not drawn)	/	/	.	/	/	.
O=S(=O)(Nc1cccc(-c2ccc(N3CCCCCC3)nn2)c1)c1cccc(F)c1	?	3.2µM	/	3.2µM	?	2.4µM
COc1ccccc1CNC(=O)C(=O)NCC(c1ccc2c(c1)OCO2)N1CCOCC1 (stereo not drawn)	/	/	/	/	/	.
Cc1ccc(-c2nnn(CC(=O)O)n2)cc1	.	.	.	.	.	.
O=C1OC(c2ccccc2)=C/C1=C/N1CCOCC1	?	?	?	.	?	?
O=C(NCc1cccs1)c1nn(-c2ccccc2)nc1CO	/	/	.	/	/	.
Cc1ccccc1NC(=O)/C(=C/c1ccccc1)c1ccccc1	.	.	.	.	.	.
Cc1ccc(Cn2cnc3c(cnn3C(C)(C)C)c2=O)cc1	16µM	.	/	.	.	.
Cc1ccc(-c2nc(NC(=O)CSc3ncnc4sc5c(c34)CCC(C)C5)ns2)cc1 (stereo not drawn)	/	/	.	/	/	.
CCC(NC(=O)c1ccccc1NC(=O)c1ccc(OC)cc1)C(=O)N1CCCC1 (stereo not drawn)	?	.	?	.	.	16.9µM
O=C(Nc1ccc(F)c(Cl)c1)C1CCN(c2ncnc3c2nc2n3CCCCC2)CC1	7.3µM	.	/	.	.[9.26 µM]	.
COc1ccc(S(N)(=O)=O)cc1C(=O)OCC(=O)Nc1sccc1C#N	.	/	/	/	.	/
COc1ccc(OC)c(NC(=O)c2cc3cc(C)ccc3n2C)c1	/	/	/	/	/	.
COc1ccccc1/C=C/C(=O)c1ccc(Cl)cc1	?	.	.	?	?	7.6µM
CC(=O)Nc1cccc(NC(=O)c2cccc(-c3ccc(O)cc3)c2)c1	?	.	/	.	.	9.5µM
O=[N+]([O-])c1ccc(N=NNc2ccccc2)cc1	?	?	16µM	.	.	?
COc1cc(NC(=O)c2cc(S(=O)(=O)N3CCC(C)CC3)cn2C)cc(OC)c1OC	/	/	/	/	/	.
O=S(=O)(c1ccc2nc(N3CCN(c4ccc(F)cc4)CC3)ccc2c1)N1CCCCC1	.	.	/	.	.	.
CCOC(=O)C(C(C)=O)c1c(Br)c(O)c(O)c2c(C(=O)c3ccc(C)cc3)coc12 (stereo not drawn)	4.6µM	.	.	.	.	19µM
Cc1ccccc1Nc1c(-c2ccc(N3CCOCC3)cc2)nc2ncccn12	.	.	.	.	.	10.7µM
COc1ccc(-c2csc3ncnc(NCCO)c23)cc1	?	.	/	.	.	.
Cc1c(C(=O)Nc2ccccc2)csc1-c1ccccc1	?	0.708µM	12.6µM	1.12µM	3.66µM	0.213µM
SMILES	ELG1 DNA repair	Rab9 promoter act	SMN2 splice enh	NPC1 prom act	ELG1 genotox	FLuc counter
Cc1ccc(NC(=O)c2cc(-c3cccc(O)c3)on2)cc1C	?	.	.	.	?	9.5µM
C[C@]12CC[C@H]3c4ccc(O)cc4CC[C@@H]3[C@H]1CC[C@@H]2OC(=O)CCc1ccccc1	/	/	.[9.22 µM]	/	/	/
O=C(O)CSc1ccc2ccccc2n1	.	.	.	.	.	.
COc1ccc(-c2cc3cc(OC)c(OC)cc3c(C)n2)cc1	.	?	/	?	.	16.9µM
CCOc1ccccc1NC(=O)NC(CC)c1c(-n2cccc2)sc2c1CCN(C)C2 (stereo not drawn)	/	/	/	/	/	.
CCn1c(C)cc(C=C2C(=O)c3ccccc3C2=O)c1C	?	?	?	?	?	0.48µM
